From PubChem BioAssay
Compounds with a hit are over-represented: about 6.8% of the library has one in this group of screens.
C diff growth – inhibitors of Clostridium difficile growth; growth activity, negative = inhibition, % at 16 µg/mL (by protocol); Clostridium difficile clinical isolate growth, OD600, 24 h; hits give low values; 86,000 tested, 0.25% active;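 active means mean growth activity at or below -80% and every replicate also at or below -80%; inconclusive means mean at or below -80% but some replicate above -80%; inactive means mean growth activity above -80%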;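 further: 0% = DMSO wells and -100% = levofloxacin 16 µg/mL wells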
Pf Dd2 growth – blocks growth of Plasmodium falciparum Dd2 parasites; 94,000 tested, 2.3% active; activity change, % at 10 µM; P. falciparum Dd2 growth, SYBR Green, 72 h; hits give low values; in the data active means activity change below about -80%; inconclusive means no clear call, values can overlap the other calls
T cruzi growth-1 – T. cruzi proliferation inhibition | T. cruzi beta-gal in NIH3T3, GalScreen luminescence, 90 h | inhibition, % at 8.34 µM | 77,000 tested, 5.9% active;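 active means mean inhibition above about 93%, with at least 55% of replicates each passing it, limit read from the data, passing the limit was not always enough; inconclusive means only one of those two conditions holds; inactive means neither condition holds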
T cruzi growth-2 – inhibitors of T. cruzi proliferation | T. cruzi beta-gal in NIH3T3, GalScreen luminescence, 90 h | 5,600 tested, 72% active | AID 651739 | shares compounds with T cruzi growth-1 | inhibition, % at 8.35 µM;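 active means mean replicate inhibition above about 95% and at least 55% of replicates individually reaching it, limit read from the data; inconclusive means only one of the two criteria is met; inactive means neither criterion is met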
T cruzi growth-3 – Trypanosoma cruzi proliferation inhibition; shares compounds with T cruzi growth-1; T. cruzi beta-gal in NIH3T3, GalScreen luminescence, 90 h; inhibition, % at 2.09 µM; 5,600 tested, 21% active; AID 651740;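 active means mean inhibition above about 95%, with at least 55% of replicates also reaching it, limit read from the data; inconclusive means meets just one of the two conditions; inactive means meets neither condition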;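 further: plate controls were neutral control median for no effect and positive control median for full effect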
NIH3T3 tox – NIH/3T3 (mouse) viability loss; shares compounds with T cruzi growth-1; NIH/3T3 viability, CellTiter-Glo ATP luminescence, 90 h; cytotoxicity (signal decrease), % at 8.35 µM; 5,600 tested, 14% active; AID 651742;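 active means mean signal decrease across replicates above about 35% based on untreated-well scatter, with enough replicates individually passing, limit read from the data; inconclusive means no rule stated though some were filed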;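 further: 0% = median of neutral control wells and 100% = median of positive control wells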
NIH3T3 tox 2 – cytotoxicity in mouse NIH/3T3 fibroblasts; AID 651744; shares compounds with T cruzi growth-1; 5,600 tested, 56% active; inhibition, % at 24.9 µM; NIH/3T3 viability, CellTiter-Glo ATP luminescence, 90 h;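 active means mean loss of cell viability signal at or above a set limit, and enough replicates individually reaching it; inconclusive means meets only the mean limit or only the replicate share; inactive means meets neither condition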;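 further: 0% = median of neutral control wells and 100% = median of positive control wells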
Numbers without * were called inactive; u = inconclusive; x = not tested or not shown.

SMILES	C diff growth	Pf Dd2 growth	T cruzi growth-1	T cruzi growth-2	T cruzi growth-3	NIH3T3 tox	NIH3T3 tox 2
C[C@@H]1CN([C@H](C)CO)C(=O)c2cc(NC(=O)NC3CCCCC3)ccc2O[C@@H](C)CCCCO[C@H]1CN(C)Cc1ccc2c(c1)OCO2	14	x	x	x	x	x	x
COc1ccccc1C#Cc1ccc2c(c1)O[C@H](CN(C)Cc1cccnc1)[C@H](C)CN([C@@H](C)CO)S2(=O)=O	12	-32	x	x	x	x	x
C[C@H](CO)N1C[C@H](C)[C@H](CN(C)Cc2cccc(C(F)(F)F)c2)Oc2ncc(C#Cc3ccccc3)cc2C1=O	x	-42	99*	102*	86	8	31*
COCC(=O)Nc1ccc2c(c1)OC[C@@H](C)N(C(=O)Cc1ccccn1)C[C@@H](C)[C@@H](OC)CN(C)C2=O	-3	15	9	x	x	x	x
O=C(NC[C@@H]1[C@H](c2ccccc2)[C@H](CO)N1C(=O)C1CC1)NC1CCCC1	0	11	36	x	x	x	x
CC(C)NC(=O)N(C)C[C@H]1Oc2c(NC(=O)C3CC3)cccc2C(=O)N([C@H](C)CO)C[C@H]1C	-2	-1	97*	59	-10	-3	-21
COc1cccc(-c2ccc3c(c2)O[C@H](CN(C)Cc2ccncc2)[C@@H](C)CN([C@@H](C)CO)S3(=O)=O)c1	1	16	x	x	x	x	x
O=C(Nc1ccccc1)N1CCCCN2[C@@H](CO)[C@@H](c3ccc(C#Cc4ccccn4)cc3)[C@@H]2C1	0	-30	101*	110*	105*	-3	16
O=S(=O)(c1ccc(F)cc1)N1CCCCN2[C@@H](CO)[C@@H](c3ccc(-c4ccccc4F)cc3)[C@@H]2C1	2	-63	81	x	x	x	x
N#Cc1ccc(-c2ccc3c(c2)[C@@H]2[C@@H](CCN2Cc2cncnc2)[C@@H](CO)N3)cc1	-13	-35	68	x	x	x	x
Cc1ccc(S(=O)(=O)N(C)C[C@H]2OCCCC[C@@H](C)Oc3ccc(NS(=O)(=O)c4cccs4)cc3C(=O)N([C@@H](C)CO)C[C@@H]2C)cc1	x	-14	u	107*	53	-3	15
C[C@H](CO)N1C[C@H](C)[C@H](CN(C)Cc2ccncc2)Oc2ccc(NS(C)(=O)=O)cc2CC1=O	3	9	16	x	x	x	x
COc1ccc(C#Cc2cnc3c(c2)C(=O)N([C@H](C)CO)C[C@H](C)[C@H](CN(C)C(C)=O)O3)cc1	5	-5	110*	90	-18	21	34*
CC=Cc1ccc2n(c1=O)C[C@@H]1[C@@H](CO)[C@H](C(=O)N3CCc4ccccc4C3)[C@H]2N1CCC (mixture of isomers)	-1	-2	103*	30	-13	0	10
C[C@@H]1CN([C@H](C)CO)C(=O)Cc2cc(NC(=O)Cc3ccccc3)ccc2O[C@H]1CN(C)Cc1ccc(C(=O)Nc2ccccc2N)cc1	11	-5	x	x	x	x	x
O=C(c1ccccc1)N1CC2(C1)[C@H](c1ccccc1)[C@@H](CO)N2C(=O)CC1CC1	-6	-23	x	x	x	x	x
CCC(=O)N(C)C[C@H]1Oc2ncc(-c3ccccc3OC)cc2C(=O)N([C@H](C)CO)C[C@@H]1C	-2	37	-46	x	x	x	x
C[C@@H]1CN([C@H](C)CO)C(=O)c2cc(NC(=O)Nc3cccc4ccccc34)ccc2O[C@@H](C)CCCCO[C@@H]1CN(C)Cc1ccccc1	24	-66	x	x	x	x	x
C[C@@H]1CCCCO[C@@H](CN(C)Cc2ccc3c(c2)OCO3)[C@@H](C)CN([C@@H](C)CO)C(=O)c2cc(NC(=O)Nc3ccc4c(c3)OCO4)ccc2O1	x	-18	87	x	x	x	x
C[C@@H]1CCCCO[C@@H](CN(C)C(=O)Nc2ccccc2)[C@@H](C)CN([C@@H](C)CO)C(=O)c2cc(NS(=O)(=O)c3ccc(Cl)cc3)ccc2O1	15	-69	118*	104*	40	-12	-5
C[C@@H]1CN([C@@H](C)CO)S(=O)(=O)c2ccc(C#CC3CC3)cc2O[C@H]1CN(C)Cc1ccccc1F	15	-38	101*	95*	109*	60*	106*
C[C@@H]1CN([C@H](C)CO)S(=O)(=O)c2ccc(-c3ccccc3F)cc2O[C@H]1CN(C)Cc1ccncc1	-19	-42	116*	99*	105*	92*	103*
Cc1ccc(S(=O)(=O)N(C)C[C@H]2OCCCC[C@@H](C)Oc3ccc(NC(=O)NC(C)C)cc3C(=O)N([C@@H](C)CO)C[C@@H]2C)cc1	-6	-58	-2	x	x	x	x
C[C@H](C(=O)N(C)C[C@@H]1OCc2ccccc2-c2c(n(C)c3ccccc23)C(=O)N([C@@H](C)CO)C[C@H]1C)c1ccccc1	50	-67	x	x	x	x	x
COc1ccc(NC(=O)Nc2ccc3c(c2)C(=O)N([C@H](C)CO)C[C@H](C)[C@H](CN(C)Cc2ccc(C(=O)Nc4ccccc4N)cc2)O3)cc1	2	-79	x	x	x	x	x
SMILES	C diff growth	Pf Dd2 growth	T cruzi growth-1	T cruzi growth-2	T cruzi growth-3	NIH3T3 tox	NIH3T3 tox 2
C[C@H](CO)N1C[C@H](C)[C@@H](CN(C)CC2CC2)Oc2cc(-c3cncnc3)ccc2S1(=O)=O	x	-23	103	x	x	x	x
CO[C@H]1CN(C)C(=O)c2cc(NS(=O)(=O)c3ccccc3F)ccc2OC[C@@H](C)NC[C@H]1C	x	32	3	x	x	x	x
COCC(=O)N1[C@H](CO)[C@H](c2ccc(-c3cccc(F)c3)cc2)C12CN(C(=O)C1CC1)C2	3	-27	x	x	x	x	x
C[C@@H]1CCCCO[C@H](CN(C)Cc2ccc(C(F)(F)F)cc2)[C@@H](C)CN([C@H](C)CO)C(=O)c2cc(NC(=O)Nc3cccc4ccccc34)ccc2O1	4	34	u	107*	87	15	6
O=C(C[C@H]1CC[C@@H]2[C@H](COC[C@@H](O)CN2Cc2ccc(Oc3ccccc3)cc2)O1)N1CCOCC1	x	-16	12	x	x	x	x
N#C[C@@H]1[C@H](c2ccc(C#Cc3ccc(F)cc3)cc2)[C@@H](CO)N1C(=O)C1CCCC1	-4	-57	88	x	x	x	x
O=S(=O)(c1ccccc1)N1CCCCN2[C@@H](CO)[C@@H](c3ccc(C#Cc4cccnc4)cc3)[C@@H]2C1	2	-44	113*	112*	107*	-15	91*
CC(=O)N1CCCCN2[C@H](CO)[C@H](c3ccc(-c4ccc(C)cc4)cc3)[C@@H]2C1	-10	10	117*	98*	16	44*	34*
C[C@@H]1CN([C@@H](C)CO)C(=O)c2cc(C#Cc3ccc(F)cc3)cnc2O[C@@H]1CN(C)C	5	-54	38	x	x	x	x
O=S(=O)(c1ccc(F)cc1)N1CCCCN2[C@H](C1)[C@H](c1ccc(-c3ccccc3F)cc1)[C@@H]2CO	-2	1	108*	105*	105*	31	102*
